The record followed here is PubChem BioAssay (NCI).

Experiment [1] can be described thus: NCI Yeast Anticancer Drug Screen. Data for the rad50 strain (AID 155).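 Note: 0% = growth of vehicle-only cultures of the same strain.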 The note with it: S. cerevisiae rad50 strain growth inhibition, active compounds read high; at 50.0 µM unless noted. Put shortly: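 Growth of the mutant yeast was measured after compound exposure and referenced to vehicle-treated cultures.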
Experiment [2] is described as follows: NCI Yeast Anticancer Drug Screen. Data for the mec2-1 strain (AID 157). Conditions: S. cerevisiae mec2-1 strain, active compounds read high; at 50.0 µM unless noted. The method in brief:
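mec2-1 yeast strain, carrying an alteration in DNA damage repair or cell cycle control, was exposed to compounds; growth inhibition was measured relative to vehicle-treated controls.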

Experiment [3] is described as follows: NCI Yeast Anticancer Drug Screen. Data for the sgs1 mgt1 strain (AID 161).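 Note: 0% = growth of cultures given vehicle only.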 Conditions: S. cerevisiae sgs1 mgt1 strain, active compounds read high; at 50.0 µM unless noted. Put shortly:
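Growth of a repair-deficient yeast mutant was monitored after compound treatment and expressed as inhibition relative to vehicle-treated cultures.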

Experiment [4] in a line: NCI Yeast Anticancer Drug Screen. Data for the cln2 rad14 strain (AID 165).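 Note: 0% = growth equal to vehicle treated cultures.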 The note with it: S. cerevisiae cln2 rad14 strain, active compounds read high; at 50.0 µM unless noted. Put shortly: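 Yeast carrying cln2 and rad14 alterations (cell cycle control and DNA damage repair) were exposed to compounds. Growth inhibition was measured against vehicle-treated controls.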
The nature of experiment [5]: NCI Yeast Anticancer Drug Screen. Data for the bub3 strain (AID 167). The note with it: S. cerevisiae bub3 mutant strain, active compounds read high; at 50.0 µM unless noted. The method in brief:
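Whole-cell yeast assay. The mutant strain was incubated with compounds, and growth inhibition was determined by comparison with vehicle-treated cells.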

Experiment [6] in a line: NCI Yeast Anticancer Drug Screen. Data for the mlh1 rad18 strain (AID 175). The note with it: S. cerevisiae mlh1 rad18 strain growth inhibition, active compounds read high; at 50.0 µM unless noted. Put shortly:
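Growth inhibition of the yeast strain was measured after compound exposure and expressed relative to vehicle-treated controls. The strain carries defined defects in DNA damage repair.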

Structures are written as SMILES. Several values for one entry are separate records, joined by “and”; a condition that tells them apart may be missing. Equal entries are not always repeated. The panel holds about 79,000 compounds, 15% with a hit somewhere; the sample as a whole holds those more often. Unmarked numbers belong to inactive results. Activity calls are given as the source filed them. Cut-off read from the data, not from the text of the source: active = growth inhibition above about 70%; inactive = the rest.

Consider `O=c1cc(C(F)(F)F)[nH]c2ccc(F)cc12`, for which the growth inhibition in experiment [1] was 1.95%; in experiment [2], -10.4%; in experiment [3], 6.4%; in experiment [4], -27.6%; in experiment [5], -27%; in experiment [6] it was 7.55%.
On to `CN(C)c1cccc2c(S(=O)(=O)NCCCNCCN)cccc12`, for which the growth inhibition is 7.6% in experiment [1]; -18.4% in experiment [2]; -20.9% in experiment [3]; 24.4% in experiment [4]; -21.2% in experiment [5]; -6.6% in experiment [6].
For the molecule `CC/C(=N/NC(N)=O)c1ccc(C)cc1`, the growth inhibition in experiment [1] is -11.9%; in experiment [2], -11.8%; in experiment [3], -10.2%; in experiment [4], -21.1%; in experiment [5], 2.75%; in experiment [6], -8.9%.
Turning to `CCOC(=O)CNC(=O)C(CCC(=O)N(C)O)NC(=O)CCC(N)C(=O)O` (stereo not given), the growth inhibition in experiment [1] was -20.1%; in experiment [2] it was -5.5%; in experiment [3], -0.8%; in experiment [4] it was -0.05%; in experiment [5], 4.25%; in experiment [6], -35.5%.
`CCCCOC(=O)C(O)Cc1ccoc1` (stereo not given): the growth inhibition in experiment [1] was 5.25%; in experiment [2], -33.9%; in experiment [3], -17.9%; in experiment [4] it was 12.9%; in experiment [5], -14.4%; in experiment [6], -14.4%.
With `O=P(O)(O)OP(=O)(O)O`, the growth inhibition was -15.3% in experiment [1]; -15.1% in experiment [2]; -2.4% in experiment [3]; -12.1% in experiment [4]; -54.6% in experiment [5]; 25.8% in experiment [6].
Turning to `Nc1ncnc2c1ncn2C1OC(CSCC(F)(F)F)C(O)C1O` (stereo not given), the growth inhibition in experiment [1] was -4.05%; in experiment [2], -11.8%; in experiment [3] it was -8.65%; in experiment [4] it was 26.6%; in experiment [5], -7.8%; in experiment [6], -11.4%.
In the case of `O=C(c1ccccc1)c1ccc(NC(=O)C(F)(F)F)cc1`, the growth inhibition in experiment [1] was 15.7%; in experiment [2], 5.9%; in experiment [3], 3.85%; in experiment [4], 4.75%; in experiment [5] it was -0.15%; in experiment [6], 18.9%.
On to `O=C1OCCOCCOCCOCCOC(=O)c2cccc1n2`, for which the growth inhibition in experiment [1] is -10.2%; in experiment [2], 6.65%; in experiment [3], 12.6%; in experiment [4] it was 17.1%; in experiment [5], 5.2%; in experiment [6], 7.2%.
Take `Nc1ncnc2c1ncn2C1OC(C(O)CO)C(O)C1O` (stereo not given): the growth inhibition is -0.65% and -17.4% in experiment [1]; -1.4% and -71.8% in experiment [2]; -4.2% and -6.85% in experiment [3]; -81.3% and 10.2% in experiment [4]; 1.15% and 16.4% in experiment [5]; -16.1% and -31.6% in experiment [6].
With `CC(NC(=O)CNC(=O)OCc1ccccc1)C(=O)O` (stereo not given), the growth inhibition in experiment [1] is 3.55%; in experiment [2] it was 9.35%; in experiment [3] it was 11.6%; in experiment [4], -0.35%; in experiment [5], 8.1%; in experiment [6] it was -10.1%.
For the molecule `CC(=O)Oc1cc(C)c(OC(C)=O)c2ccccc12`, the growth inhibition was -6.6% in experiment [1]; 17.7% in experiment [2]; 4.45% in experiment [3]; -1.3% in experiment [4]; 10.3% in experiment [5]; 4.1% in experiment [6].
For `O=C(Nc1ccc(O)cc1)c1ccc([N+](=O)[O-])cc1`, the growth inhibition in experiment [1] was -1.75%; in experiment [2], 6.6%; in experiment [3], 3.35%; in experiment [4] it was 0.05%; in experiment [5], 9.05%; in experiment [6], -2.2%.
With `CCCCCCCCCCCCCCCC[N+](C)(C)CC#N`, the growth inhibition in experiment [1] is 99.4% (active); in experiment [2], 99.3% (active); in experiment [3], 99.2% (active); in experiment [4], 99% (active); in experiment [5], 99.2% (active); in experiment [6], 99.5% (active).
For `O=c1[nH]c(-c2ccccc2)nc2nc3ccc([N+](=O)[O-])cc3[n+]([O-])c12`, the growth inhibition in experiment [1] is 19.9%; in experiment [2], -2%; in experiment [3], -1.75%; in experiment [4], -7.55%; in experiment [5] it was -1%; in experiment [6] it was 7%.
Turning to `CCSC(SCC)=C1C(=O)N(c2ccccc2)N=C1C`, the growth inhibition in experiment [1] is -6.75%; in experiment [2] it was -18.8%; in experiment [3], -4.1%; in experiment [4] it was 16.2%; in experiment [5], 8.6%; in experiment [6], 2.85%.
With `O=C(OC1OCC(OCc2ccccc2)C(OCc2ccccc2)C1OCc1ccccc1)c1ccccc1` (stereo not given), the growth inhibition in experiment [1] is 22.6%; in experiment [2], -21.5%; in experiment [3], -3.9%; in experiment [4], -24.3%; in experiment [5] it was -4.2%; in experiment [6] it was -9.15%.
As for `C1=NC(c2ccccc2)=CN(C2CCCCCCCCCCC2)C1(c1ccccc1)C1CCCCCCCCCCC1` (stereo not given), the growth inhibition is -18.2% in experiment [1]; -8.55% in experiment [2]; -12% in experiment [3]; -19.4% in experiment [4]; 12.3% in experiment [5]; 13.2% in experiment [6].
In the case of `O=C1C=C(Nc2ccccc2)c2ccccc2C1=O`, the growth inhibition in experiment [1] was -1.15% and 24.4%; in experiment [2], 16.4% and -8.6%; in experiment [3], 11.4% and 25.4%; in experiment [4], -14.5% and 19.9%; in experiment [5] it was 33.9% and 14.1%; in experiment [6], 15.2% and 12.2%.
Take `COC1CCC(/C=C(\C#N)C2CCC(C)CC2)CC1` (stereo not given): the growth inhibition in experiment [1] is 18.3%; in experiment [2], 22.1%; in experiment [3], 43.9%; in experiment [4], 12.1%; in experiment [5], 30.2%; in experiment [6], 30.6%.
